Most compounds without a hit are left out; they make up all but 15% or so of the library.
ALOX12 inh: blocks human arachidonate 12S-lipoxygenase; purified 12hLO, xylenol orange hydroperoxide absorbance; hit rate 1.1% among 580,000; AID 1671190; Potency, µM (series often up to 108 µM), inactives show at the top dose activity change, negative = inhibition, hits mostly inhibitors; P18054
Target sequence (P18054 whole entry, looked up): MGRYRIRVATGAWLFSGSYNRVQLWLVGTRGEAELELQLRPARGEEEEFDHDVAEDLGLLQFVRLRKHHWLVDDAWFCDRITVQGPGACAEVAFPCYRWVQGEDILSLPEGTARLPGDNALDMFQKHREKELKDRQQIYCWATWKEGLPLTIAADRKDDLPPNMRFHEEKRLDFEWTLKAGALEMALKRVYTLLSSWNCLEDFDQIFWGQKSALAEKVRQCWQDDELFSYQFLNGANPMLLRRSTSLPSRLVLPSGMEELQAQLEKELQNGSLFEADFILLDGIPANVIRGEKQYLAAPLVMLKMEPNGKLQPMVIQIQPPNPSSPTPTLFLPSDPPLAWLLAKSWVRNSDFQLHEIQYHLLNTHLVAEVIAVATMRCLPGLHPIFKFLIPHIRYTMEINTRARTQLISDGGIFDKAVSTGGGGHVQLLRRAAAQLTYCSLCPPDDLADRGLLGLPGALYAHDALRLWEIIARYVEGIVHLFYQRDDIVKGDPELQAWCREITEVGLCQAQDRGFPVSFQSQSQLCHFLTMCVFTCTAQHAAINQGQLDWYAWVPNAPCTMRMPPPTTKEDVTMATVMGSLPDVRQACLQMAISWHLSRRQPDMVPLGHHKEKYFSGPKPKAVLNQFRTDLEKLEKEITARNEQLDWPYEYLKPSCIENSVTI
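Purified human 12hLO (150 nM final) in 25 mM Hepes, 0.01% Triton X-100, pH 7.0 was preincubated 15 min at room temperature with compound. Then 40 uM arachidonic acid was added, 30 min. Hydroperoxide was read by Fe-XO absorbance ratio 573/405 nm.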
ELG1 repair inh: inhibitors of ELG1-dependent DNA repair in HEK293T cells | AID 504467 | hit rate 2.3% among 330,000 | HEK293T ELG1-luciferase reporter, luminescence, 16 h; DNA damage induced by 5-fluorouridine | Potency, µM (doses to about 46.1 µM), inactives show at the top dose activity change, negative = inhibition, actives largely listed as inhibitors; also: nearly all actives have a fitted effect of over 55% in size
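Quantitative HTS, concentration-response format. 2,000 cells/well co-treated with 5-fluorouridine and compound, 16 hr in 5% CO2 at 37 °C; ONE-Glo luminescence read after 30 min.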
Gal4-VP16 FLuc: Gal4-VP16 reporter inhibition counter-screen; hit rate 3.5% among 310,000; Potency, µM (series often up to 53.6 µM), without a hit: at the highest dose activity, negative = inhibition, actives largely listed as inhibitors; Drosophila S2 Gal4-VP16 UAS-luciferase, luminescence, 20 h;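 also: Gal4-VP16 expression switched on by copper sulfate through the metallothionein promoter; nearly all actives have a fitted effect of over 50% in size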
DT40 TDP1 CPT: DT40-hTDP1 cell growth loss with CPT. hit rate 12% among 420,000. chicken DT40 Tdp1-/-;hTDP1 cells + 20 nM CPT, ATP luminescence, 48 h. Potency, µM (top dose mostly 46.2 µM), for inactives: top-dose activity change, negative = growth inhibition, most hits filed as inhibitors; also: nearly all actives have a fitted effect of over 55% in size
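Chicken DT40 Tdp1-/- cells complemented with human TDP1, 400 cells/well, exposed to compounds plus 20 nM camptothecin for at least 48 h at 37 C; viability read as ATP content by CellTiter-Glo luminescence.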
RORgamma inh: inhibitors of mouse ROR gamma transcriptional activity; hit rate 5.4% among 310,000; P51450; Drosophila S2 Gal4-RORgamma UAS-luciferase reporter, 20 h; Potency, µM (top dose mostly 53.6 µM), inactives show top-dose activity change, negative = inhibition, hits mostly inhibitors; also: nearly all actives have a fitted effect of over 60% in size
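Luminescence from a UAS-regulated Photinus luciferase reporter in stably transfected Drosophila Schneider cells is measured; decreased signal marks ROR gamma inhibition. Fusion expression is induced by 700 uM copper sulfate for 20 hr.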
DT40 TDP1 no CPT: qHTS for Inhibitors of human tyrosyl-DNA phosphodiesterase 1 (TDP1): qHTS in cells in absence of CPT | hit rate 15% among 420,000 | DT40 Tdp1-/- hTDP1 cells, no CPT, ATP luminescence, 48 h | Potency, µM (highest dose often 46.2 µM), without a hit: at the top dose activity change, negative = growth inhibition, usual class: inhibitors | AID 686978, 2013; also: nearly all actives have a fitted effect of over 55% in size
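No-CPT arm: Tdp1-/-;hTDP1 DT40 cells (400/well) plus compounds, incubated ≥48 hr at 37 °C. Readout CellTiter-Glo luminescence.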
An asterisk follows results filed as active; u = inconclusive; x = no result given; [ ] = another dose, or the depositor's remark. Calls follow the shape of the dose curve; as a rule, active = well fitted curve in the direction sought with a large enough effect; inconclusive = small, poorly fitted or top-dose-only effect, or another doubt; inactive = no such curve, though single readings can be large; an effect the other way counts as inactive or inconclusive. % is scaled to controls: 0 for no effect and ±100 for the full control effect; potency is read from the fitted curve at half-maximal effect.

SMILES	ALOX12 inh	ELG1 repair inh	Gal4-VP16 FLuc	DT40 TDP1 CPT	RORgamma inh	DT40 TDP1 no CPT
COc1cccc(NC(=S)N2C3CCCC2CC(NC(=O)C2CC2)C3)c1 (centres undefined)	2.4%	2.3%	-14.8%	-4.8%	0.2%	-8.1%
CSc1ccccc1NC(=O)CN(C)C(=O)Cn1[nH]c(=O)c2ccccc2c1=O	38.8%	x	x	x	x	x
O=C(OCc1ccc(Br)cc1)c1cc([N+](=O)[O-])ccc1N1CCOCC1	7.7%	x	x	0.731µM*	x	0.461µM*
O=C(N/N=C/C=C/c1ccccc1)c1cccnc1	0.0%	5.2%	u	20.6µM*	5.62µM*	u
CCCCOC(=O)C(C#N)c1nc2ccccc2nc1N1CCOCC1 (centres undefined)	0.0%	20.6µM*	-14.1%	u	-22.9%	u
CC(C)Cc1cc(C(=O)NCc2noc(-c3c(F)cccc3F)n2)no1	22.8%	x	x	x	x	x
Cc1cc(C)c(C#N)c(SCCS(=O)(=O)c2ccc(Cl)cc2)n1	-4.1%	-8.2%	-3.8%	u	u	u
Cc1cc(-n2c(C)nc3ccccc3c2=O)ccc1NC(=O)c1ccc([N+](=O)[O-])cc1	-14.1%	x	x	u	x	u
Cc1ccc(NC(=O)CN(C)C(=O)c2ccccc2OCc2c(C)noc2C)cc1	15.2%	u	x	-22.9%	x	-13.7%
COC(=O)c1ccc(NC(=O)CSc2nc3ccc(OC)cc3[nH]2)cc1	-17.4%	x	x	23.1µM*	x	23.1µM*
Cc1ccc(N2C(=O)C3C4C=CC(CNC(=S)N5CCN(c6cccc(C)c6)C(C)C5)(O4)C3C2=O)cc1 (centres undefined)	-23.3%	3.2%	u	9.2µM*	8.91µM*	4.61µM*
CS/C(=N\S(=O)(=O)c1cccs1)Nc1cccc(Cl)c1C	-9.1%	-1.4%	-13.0%	14.6µM*	-5.8%	u
CN(C)c1ccc(NC2=C(Cl)C(=O)c3ccccc3C2=O)cc1	u	u	u	20.6µM*	15.8µM*	11.6µM*
Clc1ccc(OCCN2CCN(c3ncnc4sccc34)CC2)cc1	-5.9%	u	0.631µM*	0.581µM*	u	0.581µM*
CC(N)=Nc1ccc([N+](=O)[O-])cc1	14.3%	17.0%	-2.8%	-10.3%	-2.6%	-2.8%
CCCN1CNc2c(c(=O)[nH]c(=S)n2CCc2cc(Cl)cc(Cl)c2)C1	x	x	x	5.62µM*	x	3.98µM*
O=C(/C=C/c1ccc(F)cc1)Nc1nc2n(n1)C(c1ccc(Cl)cc1)C=C(c1ccccc1)N2 (centres undefined)	-0.8%	x	x	u	x	14.6µM*
Cc1ccccc1C(=O)NCCCCc1ccccc1	-10.8%	3.5%	-10.3%	-25.5%	22.1%	-30.5%
COc1cccc(NC(=O)C(C#N)C(=O)Cc2ccccc2C)c1 (centres undefined)	38.5%	x	x	x	x	x
CCc1nc2c(OCc3ccc(OC)cc3)cccn2c1N(C)C(=O)C(C)C	16.6%	x	x	u	x	u
CCc1nnc(NS(=O)(=O)c2ccc(NC(=S)NC(=O)c3ccc(F)cc3)cc2)s1	22.4µM*	-1.4%	u	-1.2%	u	1.1%
Fc1ccc(CN2CCn3c(nnc3-c3ccc(Cl)cc3)C2)cc1	6.8%[6.33 µM]	x	x	x	x	x
O=C(Nc1ccccc1)Nc1ccc(Br)c(Cl)c1	-0.5%	9.6%	-29.4%	u	u	16.4µM*
O=C(CCCCCNc1nc(=S)[nH]c2ccccc12)NCCc1ccccc1	-30.6%	u	-9.6%	u	u	u
O=C1OCCC1Nc1ccccc1Oc1ccccc1 (centres undefined)	19.6%	x	x	x	x	x
SMILES	ALOX12 inh	ELG1 repair inh	Gal4-VP16 FLuc	DT40 TDP1 CPT	RORgamma inh	DT40 TDP1 no CPT
CN(C)C(CNC(=O)c1cccc(S(=O)(=O)N2CC3(C)CC2CC(C)(C)C3)c1)c1ccco1 (centres undefined)	-8.3%	u	-3.2%	u	-0.2%[10 µM]	16.4µM*
CC1CCC(NC(=O)c2ccccc2Sc2ccccc2C#N)CC1 (centres undefined)	-25.9%	x	x	x	x	x
CC1=C(C)CC2(SC1)C(=O)N(c1ccccc1)N=C2N (centres undefined)	-8.6%	u	5.3%	7.31µM*	28.1%	20.6µM*
CC1CCCCN1C(=O)c1cc2nc(-c3ccccc3)cc(-c3ccccc3)n2n1 (centres undefined)	-11.7%	16.4µM*	u	16.4µM*	u	23.1µM*
COc1ccc(C/C(N)=N/n2cnnc2)cc1Cl	-19.7%	0.9%	x	3.3%	1.4%[0.365 µM]	-13.8%
Cc1ccc(C(C)C)c(OCC(=O)NC(=S)Nc2ccccc2N2CCOCC2)c1	-11.5%	-12.8%	x	23.1µM*	x	16.4µM*
C=CCNc1nc2c(c(=O)[nH]c(=O)n2C)n1CCCC	34.4%	x	x	x	x	x
CC(=O)Nc1cccc(NC(=O)Cc2cccs2)c1	u	-9.3%	11.0%	4.3%	-27.5%	-5.1%
COCCn1nc2n(c1=O)CCN(C(=O)c1ncccc1C)CC2	24.1%	x	x	x	x	x
Cc1ccc(C(=O)N/N=C2/NC(=O)CC(C(=O)Nc3ccccc3)S2)cc1 (centres undefined)	-2.8%	5.6%	5.62µM*	1.1%	3.16µM*	9.3%
CCN(CC)c1ccccc1/C=C/[n+]1ccc(CCCCI)c2ccccc21	x	x	x	0.631µM*	x	0.562µM*
O=[N+]([O-])c1c(Nc2ccccn2)cc(Cl)c2nonc12	u	u	8.91µM*	1.84µM*	12.6µM*	5.17µM*
Cc1ccc(NC(=O)C2CC(=O)N/C(=N/NC(=O)c3ccc(C)cc3)S2)cc1 (centres undefined)	-13.7%	8.9%	10µM*	-8.5%	2.24µM*	-2.3%
Cc1cc(C)c(CNC(=O)c2cc(-c3cnn(C)c3C)cc3c2OCCN3C)c(=O)[nH]1	8.2%[176 µM]	x	x	x	x	x
N#Cc1c(C2CC2)cc(C(F)(F)F)[nH]c1=O	5.1%	x	x	x	x	x
CN(CC1CCOCC1)S(=O)(=O)Cc1ccccc1Cl	19.4%	x	x	x	x	x
COc1cc(C(=O)NC(=S)N(C)Cc2ccccc2)cc(OC)c1OC	-24.6%	u	3.55µM*	20.6µM*	0.562µM*	8.2µM*
CN1/C(=C\C(=O)Nc2ccc(Br)cc2)C(C)(C)c2ccccc21	u	0.7%	-17.9%	u	8.3%	-9.0%
CCOC(=O)COc1ccc2c(=O)c(-c3ccc(OC)c(OC)c3)coc2c1	54.5%	x	x	x	x	x
CCOC(=O)c1c(C2CC2)csc1NC(=O)COC(=O)c1cc(OC)c(OC)cc1[N+](=O)[O-]	-6.2%	13µM*	-5.1%	u	0.4%	20.6µM*
CCOC(=O)C1=C(C)NC(C)=C(C(=O)OCC)C1C(=O)OCC(=O)N1CCCCC1CC (centres undefined)	15.8%	-8.2%	6.3%	-26.4%	4.3%	u
CCS(=O)c1ccccc1C(=O)O (centres undefined)	0.0%	0.0%	0.2%	-6.5%	-10.8%	-2.2%

From PubChem
